From PubChem BioAssay
IL1B secr inh = blocks inflammasome-driven IL-1 beta release | THP-1 LPS/ATP IL-1B secretion, AlphaLISA, 16 h; active compounds read low | activity change, % at 57.5 µM | hit rate 4.7% among 360,000; in the data active = activity change below about -50%; inconclusive = mostly about -30% to -49%
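Secreted IL-1B measured by AlphaLISA bead assay after 16 h compound exposure of THP-1 cells; compounds (final up to 57.5 uM) added 1 h before LPS (250 ng/mL) and ATP (1.25 mM) stimulation; lower signal means less secretion.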
TDP1 cell CPT = DT40-hTDP1 cell growth loss with CPT. chicken DT40 Tdp1-/-;hTDP1 cells + 20 nM CPT, ATP luminescence, 48 h. Potency, µM (titrated, usually from 46.2 µM), for inactives: at the highest dose activity change, negative = growth inhibition, hits mostly inhibitors. hit rate 12% among 420,000. AID 686979; also: potency is read from the fitted curve at half-maximal effect; nearly all actives have a fitted effect of over 55% in size
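Chicken DT40 Tdp1-/- cells complemented with human TDP1, 400 cells/well, exposed to compounds plus 20 nM camptothecin for at least 48 h at 37 C; viability read as ATP content by CellTiter-Glo luminescence.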
HT1080 IDH1KD tx = kills HT-1080 cells with IDH1 knockdown; hit rate 2% among 360,000; Potency, µM (titrated, usually from 46.1 µM), inactives show at the top dose activity, negative = toxicity, most hits filed as cytotoxic; HT-1080 IDH1 knockdown viability, ATP luminescence, 48 h;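 also: potency is read from the fitted curve at half-maximal effect; 0% = DMSO wells and -100% = cell-free medium wells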
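Assay cells: HT-1080 with IDH1 knockdown, 750 per well, RPMI/5% FBS. Exposure: 48 h at 37 °C following 2 h pre-incubation. Read: CellTiter-Glo luminescence; fitted concentration-response, curve class assigned.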
DT40 TDP1 no CPT = qHTS for Inhibitors of human tyrosyl-DNA phosphodiesterase 1 (TDP1): qHTS in cells in absence of CPT; Potency, µM (doses to about 46.2 µM), for inactives: at the highest dose activity change, negative = growth inhibition, hits mostly inhibitors; hit rate 15% among 420,000; AID 686978, 2013; DT40 Tdp1-/- hTDP1 cells, no CPT, ATP luminescence, 48 h; also: potency is read from the fitted curve at half-maximal effect; nearly all actives have a fitted effect of over 55% in size
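Seeded 400 DT40-hTDP1 cells/well (vehicle DMSO, no 20 nM CPT); pinned compounds; ≥48 hr at 37 °C; CellTiter-Glo luminescence as viability measure.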
HT1080NT lethal = kills 2HG-producing HT-1080-NT fibrosarcoma cells. Potency, µM (top dose mostly 46.1 µM), for inactives: top-dose activity, negative = less viability, actives largely listed as cytotoxic. hit rate 1.6% among 360,000. HT-1080-NT fibrosarcoma viability, CellTiter-Glo ATP luminescence, 48 h;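 also: NT is the 2HG producing partner of a matched IDH1 knockdown line; potency is read from the fitted curve at half-maximal effect; 0% = DMSO-treated cells and -100% = media-only wells without cells; nearly all actives have a fitted effect of over 55% in size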
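A 48-hour cytotoxicity screen used HT-1080-NT cells plated 2 hours before compound delivery. ATP-based CellTiter-Glo luminescence measured viability, normalized to DMSO and no-cell controls.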
Starred values were filed as active, the others as inactive; i = inactive; ? = inconclusive; / = not tested or not shown. An excerpt weighted towards active compounds, which were near 19% of everything screened. Unless noted, calls follow the shape of the dose curve; as a rule, active = well fitted curve in the direction sought with a large enough effect; inconclusive = small, poorly fitted or top-dose-only effect, or another doubt; inactive = no such curve, though single readings can be large; an effect the other way counts as inactive or inconclusive. Unless noted, % is scaled to controls: 0 for no effect and ±100 for the full control effect.

SMILES	IL1B secr inh	TDP1 cell CPT	HT1080 IDH1KD tx	DT40 TDP1 no CPT	HT1080NT lethal
COc1ccccc1CNC(=O)C1CCN(S(=O)(=O)c2ccc3c(c2)NC(=O)CO3)CC1	-4	4%	0%	-22%	1%
O=C(O)C(Cc1ccccc1)N1C(=O)c2c(Cl)c(Cl)c(Cl)c(Cl)c2C1=O (centres undefined)	-22	-11%	3%	-6%	8%
CCC(=O)Nc1cccc(-c2cnc3ccccc3n2)c1	30	?	1%	?	1%
C[C@@H]1[C@H]2[C@@H](O[C@@H]3O[C@H](CO)[C@@H](O)[C@H](O)[C@H]3O)OC=C(C(=O)O)[C@H]2C[C@@H]1O	4	7.3µM*	-3%	7.3µM*	?
CCCN(CCC)c1nc(N(CCC)CCC)[nH]c(=O)n1	13	23µM*	3%	18µM*	?
COc1ccc(OC)c(NC(=O)c2cccc(N3C(=O)C4C5CCC(C5)C4C3=O)c2)c1 (centres undefined)	0	23µM*	-10%	16µM*	-18%
COc1cccc(CNC(=S)Nc2ccc3c(c2)c(=O)n(C)n3Cc2ccccc2)c1	-11	?	0%	?	25%
Cc1ccc(Nc2cc(C)c3ccc(O)cc3n2)cc1C	-18	18µM*	-22%	18µM*	-23%
Cc1ccc(NC(=O)Cc2ccc(-n3c(C)nc4cccnc43)cc2)cc1C	/	12µM*	/	18µM*	/
CCN(CC)CCCN(Cc1cc2cc(OC)c(OC)cc2[nH]c1=O)C(=O)Nc1ccccc1	?	?	4%	-20%	-6%
CCCOc1ccc(F)cc1-c1cc(C(=O)NCc2ccc(C(F)(F)F)cc2)[nH]n1	-8	?	?	16µM*	?
CC1(C)CC(=O)C=C(c2n[nH]nc2C2=CCCCC2)C1	-12	-15%	2%	-17%	3%
NC(=O)CC1(c2ccccc2)CCCCC1	13	1%	12%	-8%	5%
CC(C)CC(C(=O)NC(C)(C)C)N(Cc1ccccc1Cl)C(=O)c1snc(C(N)=O)c1N (centres undefined)	90	?	-22%	?	-3%
O=P(c1ccccc1)(c1ccccc1)C(O)c1ccncc1 (centres undefined)	22	-11%	2%	-1%	8%
CCCCC(O)(c1ccc(CC)cc1)C(CN1CCOCC1)c1ccccc1 (centres undefined)	-54*	?	?	?	?
O=C(COc1ccc2ccc(=O)oc2c1)N1CCN(c2ccc(F)cc2)CC1	-15	?	5%	23µM*	-8%
CCOC(=O)c1c(C)n(C)c2ccc(O)c(CN3CCN(C)CC3)c12	-1	-7%	0%	-18%	5%
CCN(CC)c1nc(-c2ccccc2)nc2c1sc(=S)n2CC	-6	4%	7%	3%	10%
COc1cccc(-c2cc(C(=O)NC3CCCC3)c3ccccc3n2)c1	3	?	-3%	?	-11%
Cn1c(SCC(=O)N2CCCc3ccccc32)nnc1-c1ccccc1	-5	1%	10%	-15%	23%
O=c1c2ccccc2nc(/C=C/c2cccc3ccccc23)n1-c1ccc(F)cc1F	/	23µM*	/	?	/
Cc1ccccc1C1=NC(C(F)(F)F)(C(F)(F)F)c2c(n(C)c(=O)n(C)c2=O)N1	-5	?	-2%	23µM*	2%
CC(O)[C@H]1CC[C@H]2[C@@H]3CC[C@H]4C[C@H](O)CC[C@]4(C)[C@H]3[C@H](O)C[C@]12C (some centres undefined)	-1	-34%	9%	-13%	5%
COCCNC(=O)C1(C)CCCN(Cc2cc(-c3ccccc3)on2)C1 (centres undefined)	39	13µM*	1%	23µM*	15%
SMILES	IL1B secr inh	TDP1 cell CPT	HT1080 IDH1KD tx	DT40 TDP1 no CPT	HT1080NT lethal
CCCCn1nnnc1C(c1ccccc1)N1CCN(c2ncccn2)CC1 (centres undefined)	-19	?	1%	21µM*	4%
COc1cc(NC(=O)c2cc(-c3cccc(O)c3)on2)cc(OC)c1OC	5	?	?	13µM*	?
C=C(CN(C)C)C(=O)c1ccc(C)cc1C	-107*	0.52µM*	5.8µM*	0.58µM*	?
CCC(C(=O)O)N1C(=O)/C(=C/C(C)=C/c2ccccc2)SC1=S (centres undefined)	-6	5%	-13%	-2%	-7%
COc1cc(-c2nnc(-c3ccc(S(=O)(=O)c4ccccc4)cc3)o2)cc(OC)c1OC	16	12µM*	-2%	12µM*	-1%
CCN(C(=O)Cn1cc(C(=O)C(=O)N2CCOCC2)c2ccccc21)c1ccccc1	-21	-15%	1%	15%	17%
COc1ccc(C(=O)NC2CC2)cc1OC1CCN(Cc2ccccc2)CC1	i	3%	8%	5%	1%
Cc1ccccc1-c1nc(CN2CCC(C(=O)NCCC3=CCCCC3)CC2)c(C)o1	-61*	18µM*	-1%	18µM*	-2%
COc1cc(NC(=O)c2cc(-c3ccc(Cl)c(Cl)c3)on2)cc(OC)c1OC	/	8.2µM*	/	?	/
O=C(Cn1nnc(-c2ccc(CN3CCOCC3)cc2)n1)Nc1nc(-c2ccccc2)cs1	-20	?	-15%	21µM*	?
Cc1ccc(C)c(NC(=O)c2ccccc2O)c1	6	8.2µM*	?	9.2µM*	?
COc1ccc(C(=O)/C=C/C(=O)N(Cc2ccc(F)cc2)C(C(=O)NC2CCCCC2)c2ccncc2)c(O)c1 (centres undefined)	-64*	?	-10%	?	-4%
COc1ccc(CNC(=O)COC(=O)CCN2C(=O)C3CC=CCC3C2=O)cc1OC (centres undefined)	8	-7%	-5%	-13%	6%
COc1ccccc1/C=C/c1ccc2cccc(O)c2n1	36	?	?	?	-18%
O=C(c1ccc2c(c1)CCN2S(=O)(=O)c1ccc(Cl)cc1)N1CCN(c2ccccc2)CC1	/	12µM*	/	21µM*	/
